Laboratory results taken from PubChem BioAssay AID1159580 (chemical genetic matrix, 2015).
Among all 5,500 compounds or so, about 2,000 (36%) were called active. Not shown: some 18% with an inconclusive outcome. Cut-off read from the data, not from the text of the source: active = normalized growth mostly below about 0.91 (no sharp cut-off); inconclusive = no clear call, values can overlap the other calls; inactive = mostly above about 0.92. Some of the results follow.

Assay: chemical genetic growth profiling, strain panel (AID 1159580);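 note: tested at 20 µM; growth read once vehicle control cultures reached saturation at 30 °C; 1 = growth at the plate median or of vehicle wells; lower values mean less growth of the strain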
Settings: growth OD

Measured: normalized growth

S=c1nc[nH]c2nc[nH]c12
inactive: S. cerevisiae deletion strains, locus YJR075W, strain HOC1, stronger effect = lower value 0.996 | S. cerevisiae deletion strains, locus YKL009W, strain mrt4, stronger effect = lower value 0.987 | S. cerevisiae deletion strains, locus YKL068W, stronger effect = lower value 0.983 | S. cerevisiae deletion strains, locus YKL085W, strain MDH1 (second series), stronger effect = lower value 0.966 | S. cerevisiae deletion strains, locus YKL085W, strain MDH1, stronger effect = lower value 0.966 | S. cerevisiae deletion strains, locus YKL160W, strain elf1, stronger effect = lower value 1.04 | S. cerevisiae deletion strains, locus YKR001C, strain vps1, stronger effect = lower value 0.99 | S. cerevisiae deletion strains, locus YKR026C, strain gcn3, stronger effect = lower value 1.01 | S. cerevisiae deletion strains, locus YKR091W, strain srl3, stronger effect = lower value 0.996 | S. cerevisiae deletion strains, locus YLL001W, strain dnm1, stronger effect = lower value 1.01 | S. cerevisiae deletion strains, locus YLL026W, stronger effect = lower value 1.01 | S. cerevisiae deletion strains, locus YLL041C, strain sdh2, stronger effect = lower value 0.989 | S. cerevisiae deletion strains, locus YLR027C, strain aat2, stronger effect = lower value 1.02 | S. cerevisiae deletion strains, locus YLR039C, strain RIC1, stronger effect = lower value 1 | S. cerevisiae deletion strains, locus YLR058C, strain SHM2, stronger effect = lower value 0.982 | S. cerevisiae deletion strains, locus YLR102C, strain apc9, stronger effect = lower value 0.978 | S. cerevisiae deletion strains, locus YLR113W, strain HOG1, stronger effect = lower value 1 | S. cerevisiae deletion strains, locus YLR221C, strain rsa3, stronger effect = lower value 1.01 | S. cerevisiae deletion strains, locus YLR258W, strain gsy2, stronger effect = lower value 1.01 | S. cerevisiae deletion strains, locus YLR262C, strain YPT6 (second series), stronger effect = lower value 1.03 | S. cerevisiae deletion strains, locus YLR262C, strain YPT6, stronger effect = lower value 0.959 | S. cerevisiae deletion strains, locus YLR268W, strain sec22, stronger effect = lower value 1 | S. cerevisiae deletion strains, locus YLR320W, strain mms22, stronger effect = lower value 1.02 | S. cerevisiae deletion strains, locus YLR330W, strain CHS5, stronger effect = lower value 0.992 | S. cerevisiae deletion strains, locus YLR342W, strain FKS1 (second series), stronger effect = lower value 1 | S. cerevisiae deletion strains, locus YLR342W, strain FKS1, stronger effect = lower value 1.02 | S. cerevisiae deletion strains, locus YLR357W, strain rsc2, stronger effect = lower value 1.08 | S. cerevisiae deletion strains, locus YLR370C, strain arc18, stronger effect = lower value 1.01 | S. cerevisiae deletion strains, locus YLR371W, strain rom2, stronger effect = lower value 0.988 | S. cerevisiae deletion strains, locus YLR384C, strain iki3, stronger effect = lower value 1 | S. cerevisiae deletion strains, locus YLR418C, strain cdc73, stronger effect = lower value 1.01 | S. cerevisiae deletion strains, locus YML016C, strain PPZ1, stronger effect = lower value 1 | S. cerevisiae deletion strains, locus YML032C, strain rad52, stronger effect = lower value 1 | S. cerevisiae deletion strains, locus YML120C, strain ndi1, stronger effect = lower value 0.986 | S. cerevisiae deletion strains, locus YML124C, strain tub3, stronger effect = lower value 0.989 | S. cerevisiae deletion strains, locus YMR058W, strain fet3, stronger effect = lower value 0.988 | S. cerevisiae deletion strains, locus YMR078C, strain ctf18, stronger effect = lower value 0.973 | S. cerevisiae deletion strains, locus YMR125W, strain sto1, stronger effect = lower value 1.07 | S. cerevisiae deletion strains, locus YMR129W, stronger effect = lower value 1.01 | S. cerevisiae deletion strains, locus YMR205C, strain PFK2, stronger effect = lower value 1.01 | S. cerevisiae deletion strains, locus YMR223W, strain ubp8, stronger effect = lower value 0.949 | S. cerevisiae deletion strains, locus YMR231W, strain pep5, stronger effect = lower value 1.02 | S. cerevisiae deletion strains, locus YMR263W, strain SAP30, stronger effect = lower value 0.999 | S. cerevisiae deletion strains, locus YMR307W, strain GAS1, stronger effect = lower value 1.08 | S. cerevisiae deletion strains, locus YNL067W, strain RPL9B, stronger effect = lower value 0.996 | S. cerevisiae deletion strains, locus YNL071W, strain lat1, stronger effect = lower value 1 | S. cerevisiae deletion strains, locus YNL183C, strain NPR1, stronger effect = lower value 0.966 | S. cerevisiae deletion strains, locus YNL209W, strain ssb2, stronger effect = lower value 1.03 | S. cerevisiae deletion strains, locus YNL233W, strain BNI4, stronger effect = lower value 1 | S. cerevisiae deletion strains, locus YNL248C, strain rpa49, stronger effect = lower value 1.05 | S. cerevisiae deletion strains, locus YNL250W, strain rad50, stronger effect = lower value 0.974 | S. cerevisiae deletion strains, locus YNL271C, strain bni1, stronger effect = lower value 0.979 | S. cerevisiae deletion strains, locus YNL298W, strain CLA4, stronger effect = lower value 0.989 | S. cerevisiae deletion strains, locus YNL307C, strain MCK1, stronger effect = lower value 0.988 | S. cerevisiae deletion strains, locus YNL322C, strain KRE1 (second series), stronger effect = lower value 1.02 | S. cerevisiae deletion strains, locus YNL322C, strain KRE1, stronger effect = lower value 0.994 | S. cerevisiae deletion strains, locus YNR049C, strain mso1, stronger effect = lower value 1 | S. cerevisiae deletion strains, locus YNR052C, strain pop2, stronger effect = lower value 0.979 | S. cerevisiae deletion strains, locus YOL006C, strain TOP1, stronger effect = lower value 1.01 | S. cerevisiae deletion strains, locus YOL012C, strain htz1 0.693 | S. cerevisiae deletion strains, locus YOL147C, strain pex11, stronger effect = lower value 0.982 | S. cerevisiae deletion strains, locus YOR001W, strain rrp6, stronger effect = lower value 1 | S. cerevisiae deletion strains, locus YOR061W, strain CKA2, stronger effect = lower value 0.993 | S. cerevisiae deletion strains, locus YOR069W, strain VPS5, stronger effect = lower value 0.998 | S. cerevisiae deletion strains, locus YOR070C, strain gyp1, stronger effect = lower value 1.01 | S. cerevisiae deletion strains, locus YOR080W, strain dia2, stronger effect = lower value 1 | S. cerevisiae deletion strains, locus YOR083W, strain WHI5, stronger effect = lower value 0.983 | S. cerevisiae deletion strains, locus YOR106W, strain vam3, stronger effect = lower value 1.03 | S. cerevisiae deletion strains, locus YOR136W, strain idh2, stronger effect = lower value 0.99 | S. cerevisiae deletion strains, locus YOR144C, strain elg1, stronger effect = lower value 1 | S. cerevisiae deletion strains, locus YOR184W, strain ser1, stronger effect = lower value 0.996 | S. cerevisiae deletion strains, locus YOR231W, strain MKK1, stronger effect = lower value 1 | S. cerevisiae deletion strains, locus YOR265W, strain rbl2, stronger effect = lower value 1.01 | S. cerevisiae deletion strains, locus YOR270C, strain vph1, stronger effect = lower value 1.09 | S. cerevisiae deletion strains, locus YOR290C, strain snf2, stronger effect = lower value 1.04 | S. cerevisiae deletion strains, locus YOR316C, strain cot1, stronger effect = lower value 0.982 | S. cerevisiae deletion strains, locus YPL051W, strain arl3, stronger effect = lower value 1.01 | S. cerevisiae deletion strains, locus YPL055C, strain LGE1, stronger effect = lower value 0.992 | S. cerevisiae deletion strains, locus YPL078C, strain atp4, stronger effect = lower value 0.997 | S. cerevisiae deletion strains, locus YPL106C, strain sse1, stronger effect = lower value 1.01 | S. cerevisiae deletion strains, locus YPL240C, strain hsp82, stronger effect = lower value 1.01 | S. cerevisiae deletion strains, locus YPL241C, strain CIN2, stronger effect = lower value 0.994 | S. cerevisiae deletion strains, locus YPL256C, strain CLN2, stronger effect = lower value 1.04 | S. cerevisiae deletion strains, locus YPR119W, strain clb2, stronger effect = lower value 0.977 | S. cerevisiae deletion strains, locus YPR141C, strain kar3, stronger effect = lower value 0.98 | S. cerevisiae deletion strains, locus YPR163C, strain tif3, stronger effect = lower value 0.974 | S. cerevisiae deletion strains, locus YPR167C, strain met16, stronger effect = lower value 0.988 | S. cerevisiae deletion strains, strain wtn01, stronger effect = lower value 0.978 | S. cerevisiae strains, strain wild type, stronger effect = lower value 1
